Measurements reported in PubChem BioAssay (NCATS).
Results filed as inconclusive are left out. Where a call stands in place of a potency, no number is given. The source made the active and inactive calls. Calls come from the whole dose curve; as a rule, active = well fitted cell-killing curve with a large enough effect; inconclusive = small, poorly fitted or top-dose-only effect; inactive = flat fitted curve, though single readings scatter.

Test: Cell Viability - LYMP2-018 (AID 985);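 note: compound exposure lasted 24 hr at 37 °C; nearly all actives have a fitted effect of over 50% in size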
Settings: LYMP2-018 lymphoblastoid cells, viability (qHTS); series mostly up to 92.2 µM
Description: NIH Chemical Genomics Center [NCGC]
NIH Molecular Libraries Screening Centers Network [MLSCN]
National Institutes of Environmental Health Sciences [NIEHS]
National Toxicology Program [NTP]
We have developed a 1536-well cell-based assay for quantitative high throughput screening (qHTS) against a number of cell lines to determine in vitro cytotoxicity of small molecules. This particular assay uses a human lymphoblastoid cell line (LYMP2-018) purchased from Coriell Institute for Medical Research.
NCGC Assay Protocol Summary:
The CellTiter-Glo luminescent cell viability assay (Promega) is a homogeneous method to measure the number of viable cells in culture. The end point readout of this assay is based on quantitation of intracellular ATP, an indicator of metabolic activity, using the luciferase reaction. Luciferase catalyzes the oxidation of beetle Luciferin to oxyluciferin and light in the presence of ATP. The luminescent signal is proportional to amount of ATP present.
Using the CellTiter-Glo luminescent cell viability assay, the amount of cellular ATP was measured in the lymphoblastoid cell line with complete culture medium following compound treatment for 24 hours. The assay was performed in opaque white Kalypsys 1536-well plates. In the screen, tetraoctylammonium bromide was used as positive control. Library compounds were measured for their ability to cause acute toxicity in the cell line, as reflected by a decrease in intracellular ATP levels, in a concentration-dependent manner. […] AC50 values were determined from concentration-response data modeled with the standard Hill equation.
qHTS protocol for CellTiter Glo lymphoblastoid cellular assay
[Step] [Parameter] [Value] [Description]
1. Reagent; 5 uL; 2500 lymphoblastoid cells/well
2. Time; 5 hr; 37 C incubation
4. Controls; 23 nL; Tetraoctylammonium bromide 6.4pM to 92 uM
5. Time; 24 hr; 37 C incubation
6. Reagent; 5 uL; CellTiter Glo reagent
7. Time; 30 min; Room Temperature
8. Detection; Luminescence; Viewlux plate reader
Keywords: cell viability, cytotoxicity, lymphoblastoid cell line, luminescence, NTPHTS, NTPHTS_NCGC, NIEHS, DSSTox, MLSMR, MLSCN, NIH Roadmap, qHTS, NCGC

Row | SMILES | Potency
1 | Cc1cccc(C)c1O | inactive
2 | CC(C)=CCl | inactive
3 | c1ccc2c(c1)ccc1ncccc12 | inactive
4 | COc1ccc(N)c(OC)c1 | inactive
5 | CCCCCNCCCCC | inactive
6 | O=C(O)c1ccc(Cl)c(Cl)c1 | inactive
7 | CSc1ccc(C=O)cc1 | inactive
8 | CC#N | inactive
9 | CC(=O)c1ccccn1 | inactive
10 | FB(F)F | inactive
11 | CC(C)c1ccccc1 | inactive
12 | Nc1ccc(F)cc1F | inactive
13 | Nc1nc(-c2ccccc2)cs1 | inactive
14 | C/C=C1\CC2C=CC1C2 (stereo not given) | inactive
15 | Cc1cc([N+](=O)[O-])ccc1N | inactive
16 | CCN(C(=O)N(CC)c1ccccc1)c1ccccc1 | inactive
17 | CCCCC(CC)C(=O)O (stereo not given) | inactive
18 | C=C(C)OC(C)=O | inactive
19 | O=C(Cl)c1c(Cl)cccc1Cl | inactive
20 | C/C=C(/C)C#N | inactive

Row | SMILES | Potency
21 | Oc1cccc(Nc2ccccc2)c1 | inactive
22 | CNc1ccc([N+](=O)[O-])cc1 | inactive
23 | c1ccc2c(c1)Oc1ccccc1S2 | inactive
24 | Nc1c(Cl)cc(Cl)cc1Cl | inactive
25 | CC(C)CO | inactive
26 | O=Cc1cccc(Br)c1 | inactive
27 | Nc1cc(Cl)c(N)c(Cl)c1 | inactive
28 | c1ccc(Oc2ccccc2)cc1 | inactive
29 | Cc1ccccc1Br | inactive
30 | CC(C)N(C)C | inactive
31 | CCCCOCCOCCSC#N | inactive
32 | O=C1OC(=O)c2cc([N+](=O)[O-])ccc21 | inactive
33 | O=C(O)c1ccc(Cl)cc1Cl | inactive
34 | CC(=O)OCCC(C)C | inactive
35 | CO[Si](CCCNCCC[Si](OC)(OC)OC)(OC)OC | inactive
36 | O=Cc1c(Cl)cccc1Cl | inactive
37 | CCc1ccccc1 | inactive
38 | Nc1nc2ccccc2[nH]1 | inactive
39 | FC(F)(F)c1ccccc1Cl | inactive
40 | CC(C)Cc1nccs1 | inactive
